High-throughput results deposited in PubChem by National Center for Advancing Translational Sciences (NCATS).
HT1080 IDH1KD tx: qHTS for induction of synthetic lethality in tumor cells producing 2HG: qHTS for the HT-1080-IDH1KD cell line. HT-1080 IDH1 knockdown viability, ATP luminescence, 48 h. Potency, µM (top dose mostly 46.1 µM), inactives show at the top dose activity, negative = toxicity, actives largely listed as cytotoxic. 360,000 tested, 2% active. AID 686971, 2013;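 note: potency is the fitted concentration of half-maximal effect; 0% = DMSO wells and -100% = cell-free medium wells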
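Cytotoxicity counter-line: IDH1KD HT-1080, 48 h, CellTiter-Glo. Curves classed by r2, magnitude and activity.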
DT40 TDP1 no CPT: qHTS for Inhibitors of human tyrosyl-DNA phosphodiesterase 1 (TDP1): qHTS in cells in absence of CPT; DT40 Tdp1-/- hTDP1 cells, no CPT, ATP luminescence, 48 h; Potency, µM (titrated, usually from 46.2 µM), inactives show top-dose activity change, negative = growth inhibition, most hits filed as inhibitors; 420,000 tested, 15% active; AID 686978, 2013; note: potency is the fitted concentration of half-maximal effect; nearly all actives have a fitted effect of over 55% in size
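Seeded 400 DT40-hTDP1 cells/well (vehicle DMSO, no 20 nM CPT); pinned compounds; ≥48 hr at 37 °C; CellTiter-Glo luminescence as viability measure.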
IL-1B inflam inh: qHTS for Inhibitors of Inflammasome Signaling: IL-1-beta AlphaLISA Primary Screen | AID 743279, 2014 | activity change, % at 57.5 µM | 360,000 tested, 4.7% active | THP-1 LPS/ATP IL-1B secretion, AlphaLISA, 16 h; active compounds read low; in the data active = activity change below about -50%; inconclusive = mostly about -30% to -49%
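Secreted IL-1B measured by AlphaLISA bead assay after 16 h compound exposure of THP-1 cells; compounds (final up to 57.5 uM) added 1 h before LPS (250 ng/mL) and ATP (1.25 mM) stimulation; lower signal means less secretion.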
DT40 TDP1 CPT: qHTS for Inhibitors of human tyrosyl-DNA phosphodiesterase 1 (TDP1): qHTS in cells in presence of CPT. chicken DT40 Tdp1-/-;hTDP1 cells + 20 nM CPT, ATP luminescence, 48 h. Potency, µM (series often up to 46.2 µM), for the others: at the highest dose activity change, negative = growth inhibition, hits mostly inhibitors. 420,000 tested, 12% active. AID 686979, 2013; note: potency is the fitted concentration of half-maximal effect; nearly all actives have a fitted effect of over 55% in size
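Cell growth measured by CellTiter-Glo luminescence after a minimum 48 h, 37 C compound exposure with 20 nM CPT in Tdp1-knockout DT40 cells stably expressing hTDP1, seeded 400/well; qHTS titration format.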
HT1080NT lethal: qHTS for induction of synthetic lethality in tumor cells producing 2HG: qHTS for the HT-1080-NT fibrosarcoma cell line; HT-1080-NT fibrosarcoma viability, CellTiter-Glo ATP luminescence, 48 h; Potency, µM (doses to about 46.1 µM), for inactives: at the top dose activity, negative = less viability, usual class: cytotoxic; 360,000 tested, 1.6% active; AID 686970, 2013;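 note: NT is the 2HG producing partner of a matched IDH1 knockdown line; potency is the fitted concentration of half-maximal effect; 0% = DMSO-treated cells and -100% = media-only wells without cells; nearly all actives have a fitted effect of over 55% in size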
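A 48-hour cytotoxicity screen used HT-1080-NT cells plated 2 hours before compound delivery. ATP-based CellTiter-Glo luminescence measured viability, normalized to DMSO and no-cell controls.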
An asterisk follows results filed as active; i = inactive; ? = inconclusive; . = no result given; [ ] = another dose, or the depositor's remark. Sampled rows, rich in hits. Any-hit rate of the full collection: about 19%. Unless noted, calls come from the whole dose curve; as a rule, active = well fitted curve in the direction sought with a large enough effect; inconclusive = small, poorly fitted or top-dose-only effect, or another doubt; inactive = no such curve, though single readings can be large; an effect the other way counts as inactive or inconclusive. Unless noted, % is set by controls: 0 for no effect and ±100 for the full control effect.

SMILES | HT1080 IDH1KD tx | DT40 TDP1 no CPT | IL-1B inflam inh | DT40 TDP1 CPT | HT1080NT lethal
COc1ccc(C2c3c(oc4ccc(Cl)cc4c3=O)C(=O)N2CCN2CCOCC2)cc1 (stereo not drawn) | ? | -20% | -10 | 13% | 30%
O=C(Nc1cccc(-n2cnnn2)c1)C1CCCN(Cc2cccc(C(F)(F)F)c2)C1 (stereo not drawn) | 0% | 18µM* | i | 13µM* | -8%
CN(C)CCCNC(=O)CC1C[C@H](C(=O)N2CCCCC2)[C@@]2(CCc3ccccc3)c3[nH]c4ccccc4c3CCN2C1=O (stereo partly drawn) | 9% | 13µM* | ? | 21µM* | 7%
Cc1cccc(CN2CCN([C@H]3CS(=O)(=O)N[C@@H]3COCc3ccccc3)CC2)c1 | -17% | 16µM* | 14 | 18µM* | -2%
CNC(=S)c1cc(C(C)(C)C)c(O)c(C(C)(C)C)c1 | -7% | 4% | -2 | -21% | 1%
COc1ccc([N+](=O)[O-])cc1NC(=O)C(C)c1ccccc1 (stereo not drawn) | -5% | -27% | 14 | -14% | -9%
CCOc1ccccc1N(CC(=O)Nc1ccc(OC)c(OC)c1)S(=O)(=O)c1ccccc1 | -8% | ? | 10 | ? | -3%
CCn1nc(C)c(CN2CCC3(CCC(CNC(=O)c4ccccc4)O3)CC2)c1C (stereo not drawn) | . | -4% | . | 4% | .
Cc1n(Cc2ccccc2)c2cc([N+](=O)[O-])ccc2[n+]1Cc1ccccc1 | 1% | 21µM* | -14 | ? | 0%
O=S(=O)(Nc1nc2ccccc2s1)c1cnc(Cl)c(Br)c1 | 2% | ? | 15 | 23µM* | -13%
CC(NC(=O)c1cccc(S(=O)(=O)N2CCc3ccccc32)c1)c1ccco1 (stereo not drawn) | -6% | 18µM* | -6 | ? | -13%
Cc1ccc(S(=O)(=O)CCC(=O)Nc2ccc(Br)cc2)cc1 | ? | -12% | -13 | ? | -23%
Cc1ccc(-n2ncc3c(SCc4cccnc4)ncnc32)c(C)c1 | ? | 12µM* | -13 | 16µM* | ?
O=C(c1ccc(CS(=O)c2ccccc2Cl)o1)N1CCN(C2CCCCC2)CC1 (stereo not drawn) | -26% | ? | 6 | ? | -5%
COc1ccc(C(=O)c2cn(CC(=O)Nc3cc(C)ccc3C)c3nc(C)ccc3c2=O)cc1 | . | -12% | . | -5% | .
CCOC(=O)c1sc(NC(=O)CCCn2nc([N+](=O)[O-])cc2C)c(C(=O)OCC)c1C | ? | ? | -2 | ? | 0%
CN(Cc1c(C(=O)N/N=C/c2cccc(O)c2)nnn1-c1nonc1N)C1CCCCC1 | 0% | -11% | -1 | -8% | 0%
COc1ccc(NC(=O)/C=N/O)cc1 | 7% | 3% | 20 | 0% | -13%
COc1cc(/C=N/O)ccc1Oc1ccc([N+](=O)[O-])cc1[N+](=O)[O-] | -26% | 18µM* | 0 | ? | -23%
CCOc1c(CNCCCSc2nc(C)cc(C)n2)cccc1OC | -19% | ? | 7 | 21µM* | ?
CSc1nc(-c2ccccc2)c2cc(Cl)ccc2n1 | 11% | ? | 21 | 21% | 0%
COc1ccc(-c2cc3c(nn2)-c2ccccc2C3=O)cc1 | -15% | 16µM* | 23 | 26µM* | -24%
COc1ccc2c(c1OC)C(=O)N(c1ccc(OCc3ccccc3)cc1)C2=O | 19% | -2% | 4 | 3% | 15%
COc1ccccc1C(=O)NCCn1cc(SCC(=O)NCC2CCCO2)c2ccccc21 (stereo not drawn) | -10% | ? | -24 | ? | 0%
COc1cccc(-c2cnc(C(O)c3ccc(Cl)cc3)[nH]2)c1 (stereo not drawn) | -3% | ? | 35 | 26µM* | 4%
SMILES | HT1080 IDH1KD tx | DT40 TDP1 no CPT | IL-1B inflam inh | DT40 TDP1 CPT | HT1080NT lethal
COc1ccccc1C1CN(Cc2cn(C)nc2C)Cc2ccccc2O1 (stereo not drawn) | . | -28% | . | 12%[9.04 µM] | .
Cc1cccc(NC(=O)c2ccc(F)c(S(=O)(=O)N3CCC4(CC3)OCCO4)c2)c1 | -16% | ? | -2 | ? | -19%
CC(C)C(NC(=O)c1ccc(F)cc1)C(=O)N1CCOCC1 (stereo not drawn) | 3% | 9% | 6 | 2% | 5%
COc1ccc(S(=O)(=O)N2CCCC2CNC(=O)C(=O)NCCc2ccccc2)cc1 (stereo not drawn) | 18µM* | 7.3µM* | 25 | 7.3µM* | ?
Cc1ccc(CN2CCN(/N=C/c3cccs3)CC2)cc1 | 5% | -14% | 14 | -17% | 9%
COc1ccc(Br)cc1/C=C/C(=O)Nc1ccc2ccccc2c1 | 1% | ? | -20 | ? | 11%
COc1cc(/C=N/Nc2ccccc2)ccc1O | 21µM* | -2% | 21 | 1% | ?
O=C(CSc1nc(-c2ccc(F)cc2)[nH]c1-c1ccccc1)NCC1CCCO1 (stereo not drawn) | . | 16µM* | . | 29µM* | .
CNC(=S)N(C)/N=C1/C(=O)N(Cc2c(Cl)cccc2Cl)c2ccccc21 | -13% | 18µM* | 0 | 15µM* | -11%
CCN(CC)C(=O)c1ccc(COc2ccc(Cl)c(C)c2)o1 | ? | 13µM* | -11 | 16µM* | ?
Cc1cccc(S(=O)(=O)C(C#N)c2nc3ccccc3nc2N2CC(C)OC(C)C2)c1 (stereo not drawn) | -1%[9.24 µM] | 26µM* | 42 | 26µM* | -27%
COc1ccc(N(CC(=O)N2CCc3ccccc3C2)S(C)(=O)=O)cc1Cl | -4% | -13% | -7 | -7% | 1%
Cc1cc(C)n(-c2ccc(C(=O)Nc3cccnc3Cl)cc2)n1 | 2% | ? | -23 | ? | -5%
Cc1cc(C)c[n+](-c2[nH]c(=O)sc2/C=N/N=C(\N)[S-])c1 | 12% | -25% | -8 | -6% | 0%
CCC(=O)c1ccc(OCC(=O)OCC(=O)N(C)CC(=O)Nc2ccc(F)cc2)cc1 | 5% | 2% | 19 | -18% | -9%
COC1C(O)C(CO)OC1n1cnc2c(=O)[nH]c(N)nc21 (stereo not drawn) | . | 6% | . | 11% | .
Cc1cccc(NC(=O)CC2S/C(=N/c3nccs3)N(C)C2=O)c1 (stereo not drawn) | 1% | -19% | 8 | -16% | 6%
